# The full ranking holds about 33,000 sequences; the median of “e-score” is about -0.053, and the highest 2% start at about 0.38. The sample holds the highest values, similar sequences and a random draw of the others, so the mix is not that of the screen.
# Biological target: T1, SIX1 homeodomain (reference allele) (human, UniProt Q15475 108-198)
# T1 sequence: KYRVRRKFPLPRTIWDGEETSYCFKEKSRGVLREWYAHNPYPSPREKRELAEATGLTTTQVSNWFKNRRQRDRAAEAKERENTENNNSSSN
# Assay: universal protein binding microarray; Universal all-10-mer PBM (8x60K, AMADID 030236), 300 nM GST-tagged protein, Alexa Fluor 488 anti-GST; buffer, salt, pH and temperature not stated (as in Berger); high values mean tight binding
# Settings: protein: ivt; tags: N-terminal GST; dsDNA, one strand shown
# Summary of the method: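 Duplicate protein binding microarrays (universal 'all 10-mer', 8×60K format) were incubated with GST-tagged homeodomains at 300 nM final concentration. Binding was quantified as 8-mer E-scores with the Universal PBM Analysis Suite.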
row,Sequence,binding signal [E-score]
1,CCGATCGA,0.264 ± 0.0353
2,CAGACACC,0.291 ± 0.0577
3,GCGTTAGA,0.197 ± 0.00519
4,ATTATACC,0.389 ± 0.0376
5,GGTGATCA,0.315 ± 0.0247
6,GTATTAAC,0.272 ± 0.0619
7,GCTGATCA,0.198 ± 0.00374
8,ACCCGATC,0.372 ± 0.0497
9,GGTGATAA,0.154 ± 0.0176
10,CTGGATTA,0.177 ± 0.0302
11,CCCATCCG,0.191 ± 0.101
12,AGACCATA,0.19 ± 0.0814
13,GATACTAA,0.362 ± 0.0288
14,TAGGATCA,0.409 ± 0.017
15,GGTGTCGA,0.408 ± 0.0576
16,GATCGCAA,0.242 ± 0.0198
17,ATATCTAC,0.387 ± 0.0445
18,GATCGGAC,0.248 ± 0.0437
19,CGGATAGC,0.382 ± 0.00849
20,GTATGATA,0.426 ± 0.00336
21,GATATGCA,0.4032 ± 0.00302
22,AAGTATTG,0.157 ± 0.085
23,CCGACCCA,0.155 ± 0.0833
24,GATCTATA,0.298 ± 0.0183
25,ATCCGGGC,0.3565 ± 0.000735
26,AATCCCGA,0.223 ± 0.0516

row,Sequence,binding signal [E-score]
1,AAAATCCG,0.175 ± 0.0497
2,GGACACCC,0.372 ± 0.033
3,ATATGGGG,0.4 ± 0.0352
4,ATGTATAC,0.325 ± 0.0321
5,ATCATTCG,0.294 ± 0.00745
6,ACATATCT,0.233 ± 0.09
7,GTGTTAGA,0.214 ± 0.00425
8,ACACCCGG,0.344 ± 0.043
9,AGCGGATA,0.364 ± 0.0328
10,CCCGTATA,0.29 ± 0.023
11,CTCTGATA,0.312 ± 0.08
12,ATGGTCTC,0.153 ± 0.0473
13,GATCGTGC,0.276 ± 0.0195
14,CATATAGA,0.183 ± 0.00672
15,TATATCCA,0.335 ± 0.0312
16,GTATCTCA,0.392 ± 0.0267
17,ATCCCCGG,0.307 ± 0.0247
18,GATCGGGC,0.296 ± 0.015
19,CCGGCGGA,0.24 ± 0.0642
20,GGATCACA,0.4356 ± 0.00108
21,GGGTATCA,0.4971 ± 0.0012
22,CCGATCGG,0.319 ± 0.0282
23,AGGAATAC,0.2106 ± 0.00182
24,GGATCGTA,0.383 ± 0.00451
25,ACCCGGAT,0.411 ± 0.0469
26,GATAGTAC,0.212 ± 0.0174

row,Sequence,binding signal [E-score]
1,ACAATATC,0.309 ± 0.0486
2,ATATCAAG,0.423 ± 0.0464
3,GCGACCGA,0.151 ± 0.024
4,ACACCGCT,0.224 ± 0.00469
5,ATCTACCG,0.23245 ± 0.00017
6,CGATATTC,0.317 ± 0.0233
7,CGGATAGA,0.355 ± 0.012
8,ATGTATGA,0.261 ± 0.0176
9,TGTATTAA,0.275 ± 0.027
10,AGATAGTA,0.24 ± 0.0305
11,CACTGATA,0.404 ± 0.0311
12,GATAGTCC,0.24 ± 0.023
13,CGATCATA,0.276 ± 0.0116
14,ATACCGAG,0.304 ± 0.0181
15,GCTATCCA,0.204 ± 0.0406
16,ATAGAGGA,0.153 ± 0.03
17,ATGGGGTA,0.163 ± 0.0446
18,GAGATCCC,0.378 ± 0.0279
19,AGATGGAT,0.328 ± 0.00364
20,AACACCAG,0.164 ± 0.0278
21,AGATCCTG,0.252 ± 0.0351
22,TACTCGAA,0.152 ± 0.00667
23,CATACCCG,0.259 ± 0.0615
24,ATGATAGG,0.387 ± 0.0153
25,ATCTGCCC,0.182 ± 0.0131
26,AGATAAAG,0.183 ± 0.0397

row,Sequence,binding signal [E-score]
1,AATATCCA,0.2955 ± 0.00224
2,AATACCGC,0.386 ± 0.0176
3,CGGATACG,0.38745 ± 0.000205
4,TATCAATA,0.407 ± 0.0444
5,CCCATATC,0.4689 ± 0.00434
6,CCTCGAGG,0.197 ± 0.043
7,CTGGTGTC,0.414 ± 0.0127
8,ATCGTCAT,0.22 ± 0.00839
9,CTATATCC,0.366 ± 0.00388
10,GATATTAC,0.319 ± 0.0605
11,CCGGAGAC,0.184 ± 0.00939
12,AATTAATA,0.191 ± 0.0409
13,CGGCTCAC,0.174 ± 0.0262
14,CGGGGGTA,0.301 ± 0.0117
15,CCGACACC,0.438 ± 0.013
16,ATCACGGA,0.288 ± 0.0444
17,CCCCGATA,0.347 ± 0.00347
18,GTATAGTA,0.285 ± 0.0663
19,TCCGATCA,0.212 ± 0.00764
20,GATATCAA,0.453 ± 0.0358
21,CCTAGATC,0.228 ± 0.0313
22,ACTATCTA,0.154 ± 0.0178
23,AGGTGTAC,0.182 ± 0.0154
24,AATATCGA,0.241 ± 0.0403
25,ATCCGCCC,0.373 ± 0.0127
26,CCGGTAAA,0.157 ± 0.034

row,Sequence,binding signal [E-score]
1,ATCGGATC,0.426 ± 0.0203
2,ACACCACG,0.263 ± 0.0526
3,GGGTGAGA,0.172 ± 0.0545
4,CATATCAA,0.452 ± 0.0378
5,CGGATCAC,0.463 ± 0.00697
6,AAATCCGG,0.244 ± 0.0271
7,GGAGCATA,0.213 ± 0.018
8,CGGTATTC,0.319 ± 0.00856
9,GTATAACA,0.238 ± 0.00858
10,CCATATAA,0.155 ± 0.0479
11,AGGGCGAT,0.284 ± 0.0121
12,CTACGATA,0.321 ± 0.0303
13,AGGGATCG,0.386 ± 0.0182
14,CTGCTATA,0.194 ± 0.0359
15,AGGACACC,0.366 ± 0.0116
16,CACTATCC,0.295 ± 0.013
17,ATACCTTA,0.385 ± 0.0525
18,CATGGTGA,0.225 ± 0.035
19,CGCTATAC,0.254 ± 0.0251
20,ATACAACG,0.152 ± 0.0326
21,TATCGAGA,0.293 ± 0.0133
22,CCCGTGTC,0.255 ± 0.0128
23,ATCATCCA,0.275 ± 0.0117
24,AGACGGAT,0.402 ± 0.0158
25,CCGCGATA,0.4109 ± 0.00278
26,GTGTCAAC,0.287 ± 0.0231

row,Sequence,binding signal [E-score]
1,ATCATAAG,0.286 ± 0.0333
2,AATGTATC,0.363 ± 0.0137
3,CCTATTGA,0.187 ± 0.0453
4,GATCGACC,0.162 ± 0.12
5,GTATACGA,0.308 ± 0.0266
6,GTTTGATA,0.379 ± 0.067
7,AAGAGGAT,0.212 ± 0.00759
8,ATATCGTG,0.376 ± 0.0365
9,GTATTAAA,0.246 ± 0.142
10,CATACACC,0.256 ± 0.0714
11,GGACACGA,0.176 ± 0.0225
12,GCGATCGA,0.199 ± 0.0473
13,AATCCGAT,0.3407 ± 0.0025
14,GATCCTGA,0.301 ± 0.0202
15,GGATACTA,0.371 ± 0.0235
16,GGATACCC,0.484 ± 0.00911
17,ATATAGGG,0.229 ± 0.0134
18,GACCGATC,0.246 ± 0.028
19,GAATAATA,0.226 ± 0.111
20,CCCAGATC,0.38 ± 0.0205
21,ATCCCCAA,0.294 ± 0.0584
22,GATAATCC,0.34 ± 0.0479
23,TAATAATA,0.225 ± 0.0789
24,CATATCGC,0.424 ± 0.0197
25,ACATACCG,0.162 ± 0.0512
26,GATCGTCC,0.238 ± 0.0474

row,Sequence,binding signal [E-score]
1,AGATCCTA,0.2149 ± 0.00162
2,ACCTATCC,0.262 ± 0.0365
3,ACGCGATC,0.275 ± 0.00505
4,CAATCCGC,0.29 ± 0.0084
5,ATCGCCCG,0.198 ± 0.0602
6,CCCTGATA,0.36 ± 0.00422
7,ATCTCAGA,0.31 ± 0.0258
8,AGATATTG,0.311 ± 0.0669
9,ACCGCGCG,0.175 ± 0.0242
10,ATACGCTC,0.245 ± 0.0572
11,ATACGTCA,0.196 ± 0.0392
12,ATGCGATA,0.394 ± 0.037
13,CGGGGATC,0.396 ± 0.0226
14,AATCCGAC,0.189 ± 0.00791
15,TAAACTGA,0.158 ± 0.0427
16,ATCACAGC,0.2757 ± 0.00158
17,TAGATCCA,0.227 ± 0.0321
18,ACGACACC,0.432 ± 0.024
19,GACGTATA,0.213 ± 0.108
20,CGCGGATC,0.365 ± 0.0314
21,TACGTATA,0.272 ± 0.0445
22,AGATAGGA,0.175 ± 0.0479

# — publication PMC10668032, “Altered binding affinity of SIX1-Q177R correlates with enhanced WNT5A and WNT pathway effector expression in Wilms tumor”
